# Pf growth 48h: inhibits P. falciparum growth in the first generation, 48 h; Potency, µM (titrated, usually from 28.7 µM), for the others: at the highest dose activity change, negative = inhibition, most hits filed as inhibitors; P. falciparum luciferase growth in erythrocytes, 48 h; hit rate 5.9% among 310,000; further: potency means the concentration at half of the fitted maximal effect; on the % scale 0 is the no-effect control and ±100 the full control effect
#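 Here the parasites carry a stable luciferase gene and grow inside erythrocytes in Albumax-based RPMI medium with compound for one erythrocytic cycle. Activity is scored as loss of luminescent signal.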
# HCMV inh: human cytomegalovirus inhibition. HFF cells, HCMV-luciferase reporter, 72 h; stronger effect = lower value. activity change, negative = inhibition, % at 57.5 µM. hit rate 4.5% among 410,000. AID 1259415; in the data active means activity change below about -60%; inconclusive means no clear call, values can overlap the other calls; inactive means above about -39%; further: on the % scale 0 is the no-effect control and ±100 the full control effect
#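 HFF cells seeded 16 h at 37C, treated with compounds, infected with luciferase-reporter HCMV at MOI 1 PFU/cell; luciferase read at 72 h post infection, normalized to buffer-only and Salinomycin controls.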
# Shiga toxin inh: Shiga toxin inhibition; Vero cells, Shiga toxin protein synthesis inhibition reporter; inhibition, % at 38.7 µM; hit rate 9.2% among 290,000; AID 2315; in the data active means inhibition mostly above about 28%, no sharp cut-off; inactive means mostly below about 43%; further: 0% is about no effect
# HCV inh: HCV inhibition. Huh7.5.1 HCVcc-Cre infection, luciferase reporter, 44 h. Potency, µM (top dose mostly 41.8 µM), without a hit: top-dose activity change, negative = inhibition, hits mostly inhibitors. hit rate 3.4% among 340,000; further: potency means the concentration at half of the fitted maximal effect; on the % scale 0 is the no-effect control and ±100 the full control effect
#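 After 44 h co-culture of compound, cells and HCVcc-Cre (~0.5 moi), substrate is added for 15 min at room temperature and luciferase measured over 15 sec. Cells were seeded at 1,000/well and pre-cultured 4 h.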
# CHX counter: counter-screen for Shiga toxin inhibitors: cycloheximide protein synthesis inhibition; cell reporter, cycloheximide protein synthesis inhibition counterscreen; max response, %; hit rate 12% among 300,000; AID 2314; in the data active means max response mostly above about 13%, no sharp cut-off; inactive means mostly below about 14%; further: read at 38.3 µM for the half of the compounds with a filed dose; 0% is about no effect
# Pf growth 96h: inhibits malaria parasite growth, 96 h. P. falciparum luciferase reporter growth, 96 h. Potency, µM (highest dose often 28.7 µM), inactives show at the highest dose activity change, negative = inhibition, hits mostly inhibitors. hit rate 6.9% among 320,000. AID 504834; further: potency means the concentration at half of the fitted maximal effect; on the % scale 0 is the no-effect control and ±100 the full control effect
#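 Parasite growth measured via integrated firefly luciferase reporter in P. falciparum. Infected erythrocytes at 2% hematocrit, 0.05% parasitemia final were treated 96 hours at 37 C under 5% CO2, and luminescence was read.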
# * hit, by the source's call; i = inactive; ? = inconclusive; . = no result shown; + = active, no number. In the library only some 21% were active in any assay of this set; here they are far more common. Unless noted, the call rests on the fitted dose curve; in most records, active means well fitted inhibition curve with a large enough effect; inconclusive means small, poorly fitted or top-dose-only effect, or another doubt; inactive means no such curve, though single readings can be large or run the other way.
SMILES,Pf growth 48h,HCMV inh,Shiga toxin inh,HCV inh,CHX counter,Pf growth 96h
CC(OC(=O)c1ccc(NC(=O)CC#N)cc1)C(=O)NCCC1=CCCCC1 (stereo unspecified),9.3µM*,-3,.,-22%,.,10µM*
COc1cc2cc(/C=C/C(=O)c3ccco3)c(Cl)nc2cc1OC,-7%,56,68*,-23%,16,.
CC(C(=O)Nc1cccc(Br)c1)c1ccc([N+](=O)[O-])cc1 (stereo unspecified),10µM*,?,9,?,3,?
COc1ccc(CNC(=O)C2CCC(=O)N(CC3CCCCC3)C2)cc1 (stereo unspecified),-7%,16,-15,-9%,-5,2.3µM*
CN(C)CCn1c(=O)n(-c2cccc(Cl)c2)c(=O)c2c3c(sc21)CCCCC3,13µM*,-28,-10,-25%,-3,?
O=C(CN1CCCC1c1cccs1)Nc1cccc(S(=O)(=O)N2CCCC2)c1 (stereo unspecified),?,-33,.,10µM*,.,?
NS(=O)(=O)c1cnccc1Oc1cccc(Cl)c1,.,-23,.,11%,.,.
Nc1ccc2nc(SCC(=O)N3CCOCC3)sc2c1,36%,16,71*,17%,31*,25%
COC(=O)c1ccc(NC(=O)CC2C(=O)N(c3ccc(C)cc3)C(=O)N2Cc2ccc(OC)cc2)cc1 (stereo unspecified),.,-25,.,.,.,.
Cc1ccc2nc(COC(=O)c3cnccn3)cc(=O)n2c1,.,-18,.,9%,.,.
Cc1cc(N/N=C/c2ccc(O)cc2)c2cccc(C)c2n1,0.37µM*,?,14,?,5,9.3µM*
CC(Sc1nnc(N)s1)C(=O)NNC(=O)c1cccc(Cl)c1 (stereo unspecified),.,-27,.,-18%,.,.
COc1ccc(C(=O)NCCn2ccc3ccccc32)cc1,?,-25,4,-4%,13*,0%
O=C(Nc1ccc2ccccc2c1)c1ccccc1Cl,.,8,.,.,.,.
O=C(NN=C1CCCCCC1)c1c[nH]c2ccccc12,3%,-12,+,11%,12,-16%
Cc1[nH]c2ccccc2c1/C=N/Nc1ccc([N+](=O)[O-])cc1,?,-30,77*,2µM*,19*,-5%
COc1ccc(-n2c(SCC(=O)Nc3ccc(NC(C)=O)cc3)nc3c([nH]c4ccccc43)c2=O)cc1OC,?,147,-3,.,-4,-21%
CCc1ccc(NC(=O)N2CCOc3ccc(Cl)cc32)cc1,.,17,.,.,.,.
CCCCC(CC)COC(=O)c1ccccc1C(=O)OCC(CC)CCCC (stereo unspecified),?,54,.,5.6µM*,.,-1%
Cn1nnnc1SCc1nc2scc(-c3ccccc3)c2c(=O)[nH]1,-9%,12,10,-30%,1,11%
Fc1ccc(/C=N/NC(=S)Nc2cccnc2)cc1,-10%,-6,41,11%,27*,-26%
CC(C)c1ccc(NC(=O)c2cn(C3CCCC3)c(=O)c3c2c2ccccc2n3C)cc1,.,-8,.,.,.,.
Cc1c(-c2ccccn2)c(=O)[nH]n1-c1ccc(F)cc1,i,14,58,6%,28*,i
CC(NC(=O)c1ccc(CSc2nc3ccncc3n2Cc2ccc(F)cc2)cc1)c1ccccc1 (stereo unspecified),.,-33,.,.,.,.
COc1ccc2c(c1OC)C(=O)OC2Nc1nc(-c2cc3cc(Br)ccc3oc2=O)cs1 (stereo unspecified),70%,13,80*,-6%,37*,40%
SMILES,Pf growth 48h,HCMV inh,Shiga toxin inh,HCV inh,CHX counter,Pf growth 96h
CN(C)/C=C/C(=O)c1cnc(-c2ccccn2)s1,i,111,90*,-3%,36*,233%
NC(=O)C1CCN(C(=O)CNC(=O)c2ccccc2)CC1,?,-28,35,10%,11,25%
CC1(C)Cc2c(C#N)c(N3CCOCC3)nc(-c3ccccc3)c2CO1,10µM*,6,-3,0%,-3,?
COc1ccc(Nc2nc(-c3cccs3)nc3ccccc23)c(OC)c1,-23%,-33,22,11µM*,5,?
N=c1n(CC(=O)c2cccs2)c2ccccc2n1Cc1ccccc1,?,-10,-18,-5%,0,4.7µM*
COCC1CCCCN1Cc1cn(-c2ccccc2)nc1-c1ccc2c(c1)OCO2 (stereo unspecified),?,-25,10,17%,7,?
O=C(Nc1nc(-c2ccccn2)cs1)c1ccc(-c2ccccc2F)o1,?,-70*,.,?,.,?
COC(=O)[C@@]1(Cc2ccc(F)cc2)[C@H]2c3cc(C(=O)N4CCCC4)n(CCc4ccccn4)c3C[C@H]2CN1C(=O)c1ccccc1,3.3µM*,?,-14,21%,-2,2.1µM*
CC1=C(C(=O)N(C)C)CC(CC(=O)NCCc2ccccn2)C(=O)N1Cc1ccccc1 (stereo unspecified),.,18,.,.,.,.
Cc1cccc(NS(=O)(=O)c2ccc3c(c2)CCN3C(=O)C2CCC2)c1,.,-66*,.,.,.,.
Cc1cc(=O)[nH]c2nnc(SCCC(C)C)n12,.,-22,.,.,.,.
Cc1nn(Cc2ccccc2Cl)c(C)c1C(=O)N(C)CC(=O)Nc1cccc(F)c1,13µM*,?,.,?,.,?
CC(C)(C)N/N=C1\CC(c2ccccc2)Oc2ccccc21 (stereo unspecified),?,-15,15,14%,10,?
CCS(=O)(=O)N1CCc2cc(C(=O)Nc3cc([N+](=O)[O-])ccc3C)ccc21,.,-9,.,.,.,.
CCc1nc2ccc(Br)cc2c(=O)n1-c1ccccc1C(F)(F)F,.,6,.,?,.,.
O=C(CN1CCN(S(=O)(=O)c2ccc(F)cc2)CC1)NCC1(N2CCOCC2)CCCCC1,?,-15,.,13%,.,-15%
N#CCC(=O)N/N=C/c1ccc(Sc2nc3ccccc3s2)o1,3%,-99*,-13,10%,3,78%
Cc1cc(C)cc(N=C2NC(=O)/C(=C/c3cccs3)S2)c1,22%,37,4,10%,-1,?

# Screening results as filed in PubChem.
